The values that follow come from PubChem BioAssay (EPA / NIEHS).

Assay [1] concerns zebrafish Estrogen Receptor (ER2a), gene 317734. As to the kind of experiment: ATG_zfER2a_XSP2: Attagene TRANS-FACTORIAL Multi-Species (XSP2) HepG2 Assay for zebrafish Estrogen Receptor (ER2a) (AID 2283818).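 Also: hits raise reporter mRNA so AC50 reflects activation of zebrafish ER2a.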 Summed up: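 HepG2 cells transiently transfected with GAL4-UAS reporter units and chimeric zebrafish ER2a-Gal4, exposed 24 h; medium contains 3 nM 6-alpha-fluorotestosterone and 1.5 nM norgestrel. Reporter mRNA quantified by RT-PCR, HpaI digestion, capillary electrophoresis; gain versus DMSO.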

The test system of assay [2] is frog Estrogen Receptor (ER), gene 398734. Briefly: ATG_frER1_XSP2: Attagene TRANS-FACTORIAL Multi-Species (XSP2) HepG2 Assay for frog Estrogen Receptor (ER) (AID 2283821).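 Also: hits raise reporter mRNA above DMSO baseline so potency means agonist or activator.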 Summed up: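 HepG2, transient MRTU transfection, chimeric NR-GAL4/UAS reporters; 24 h compound exposure, 24-well. Readout: reporter mRNA via RT-PCR + capillary electrophoresis, fluorescence. Positive fit vs DMSO baseline.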

Assay [3] relates to zebrafish Estrogen Receptor (ER2b), gene 317733. Briefly: ATG_zfER2b_XSP2: Attagene TRANS-FACTORIAL Multi-Species (XSP2) HepG2 Assay for zebrafish Estrogen Receptor (ER2b) (AID 2283823).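 Also: fitted upward as reporter gain over DMSO so potency reflects activation.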 Summed up: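 Read-out: fluorescent reporter mRNA, measured by RT-PCR then capillary electrophoresis after HpaI digestion. HepG2 cells carried transiently transfected multi-reporter TRANS constructs (NR-Gal4 chimeras); 24 h chemical exposure; activity scored upward versus DMSO control.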

Assay [4] deals with Estrogen receptor (Homo sapiens) (UniProt P03372). As to the kind of experiment: ATG_hERa_XSP2: Attagene TRANS-FACTORIAL Multi-Species (XSP2) HepG2 Assay for human Estrogen Receptor (ERa) (AID 2283827). On the procedure: ATG_XSP2_multi-species_TRANS is a cell-based, multiplexed assay created by modifying the existing Attagene TRANS-FACTORIAL system to include a panel of nuclear receptors from some or all the following species: human (Homo sapiens), mouse (Mus musculus), frog (Xenopus laevis), zebrafish (Danio rerio), chicken (Gallus gallus), and turtle (Chrysemys picta). The ECOTOX-FACTORIAL format uses HepG2, a human liver cell line, with measurements taken at 24 hours after chemical dosing in a 24-well plate. Xsp2 included 3 nM 6-alpha-fluorotestosterone and 1.5 nM norgestrel to stimulate the androgen receptor.ATG_hERa_XSP2 is one of 29 assay components measured or calculated from the ATG_XSP2_multi-species_TRANS assay. It is designed to make measurements of mRNA induction, a form of inducible reporter, as detected with fluorescence intensity signals by Reverse transcription polymerase chain reaction (RT-PCR) and Capillary electrophoresis technology.The assay endpoint ATG_hERa_XSP2 was analyzed in the positive analysis fitting direction relative to DMSO as the negative control and baseline of activity. Using a type of inducible reporter, measures of mRNA for gain-of-signal activity can be used to understand the reporter gene at the transcription factor-level as they relate to the gene ER. Furthermore, this assay endpoint can be referred to as a primary readout, because this assay has produced multiple assay endpoints where this one serves a reporter gene function. To generalize the intended target to other relatable targets, this assay endpoint is annotated to the nuclear receptor intended target family, where the subfamily is steroidal.
Human liver HepG2 cells are transiently transfected with multiple reporter transcription units (MRTUs) in 6-well plates using FuGene 6 reagent (Roche; 3 ml FuGene/1 mg DNA). The MRTU constructs are regulated by a cis-regulating element (promoter). […] A major difference between the CIS and TRANS system is that in CIS activities of endogenous TFs are measured, whereas the TRANS assay evaluates changes in activities of exogenous, chimeric NR-Gal4 proteins. […] At the end of 24 hour incubation, total RNA was isolated using TriZol reagent (Invitrogen). The isolated RNA is then reverse-transcribed using oligo(dT) primer and Mo-MLV reverse transcriptase (Invitrogen) with DNAse I (Ambion) treatment for 30 min. The one-tenth of the produced cDNA was amplified by PCR using Taq DNA polymerase (Invitrogen) and two reporter sequence-specific primers. The PCR products were fluorescently labeled by primer extension with 6-arboxyfluorescein (6-FAM) 5'-labeled reporter sequence-specific primer (2 min at 95 C, 20 s at 68 C and 10 min at 72 C) and these products were digested with 5U of HpaI (New England Biolabs) for 2h at 37 C. The fragments were purified using Qiaquick PCR columns (Qiagen), analyzed on an ABI 3130xL genetic analyzer (Applied Biosystems) with peak positions identified by using a set of X-rhodamine (ROX)-labeled MapMarker1000 molecular weight standards (BioVentures). The raw capillary electrophoresis data was processed using Attagraph software (Attagene).

Assay [5] concerns frog Estrogen Receptor (ER2), gene 100174814. As to the kind of experiment: ATG_frER2_XSP2: Attagene TRANS-FACTORIAL Multi-Species (XSP2) HepG2 Assay for frog Estrogen Receptor (ER2) (AID 2283828). The essentials: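 Human liver HepG2, transient MRTU transfection (TRANS format, exogenous NR–Gal4). 24 h cpd exposure. Total RNA → RT → PCR → FAM label → HpaI cut → CE. Positive direction vs DMSO.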

Assay [6] concerns the target Peroxisome proliferator-activated receptor gamma (Homo sapiens) (UniProt P37231). Briefly: ATG_hPPARg_XSP2: Attagene TRANS-FACTORIAL Multi-Species (XSP2) HepG2 Assay for human Peroxisome Proliferator-activated Receptor gamma (PPARg) (AID 2283829).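 Also: actives raise reporter mRNA above DMSO so AC50 reflects PPARg activation.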 Summed up:
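HepG2 cells transiently transfected with multiplexed GAL4-UAS reporter units for chimeric NR-Gal4 receptors, dosed 24 h. Reporter mRNA quantified by RT-PCR, 6-FAM labeling, HpaI digestion and capillary electrophoresis; gain-of-signal fitted against DMSO baseline.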

The subject of assay [7] is chicken Androgen Receptor (AR), gene 422165. Briefly: ATG_chAR_XSP2: Attagene TRANS-FACTORIAL Multi-Species (XSP2) HepG2 Assay for chicken Androgen Receptor (AR) (AID 2283819).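 Also: hits raise reporter mRNA above DMSO so potency is for activation.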 The essentials:
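HepG2 cells transiently transfected with chicken AR–GAL4 chimeric reporter constructs, stimulated with 3 nM 6-alpha-fluorotestosterone plus 1.5 nM norgestrel, dosed 24 h. Reporter mRNA quantified by RT-PCR and capillary electrophoresis; gain of signal fitted versus DMSO.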

Assay [8] has as its system frog Androgen Receptor (AR), gene 399456. As to the kind of experiment: ATG_frAR_XSP2: Attagene TRANS-FACTORIAL Multi-Species (XSP2) HepG2 Assay for frog Androgen Receptor (AR) (AID 2283824).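 Also: actives raise reporter signal above DMSO so AC50 reflects agonist-like induction.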 Summed up:
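HepG2 cells transiently transfected with GAL4-UAS reporter units and frog (Xenopus laevis) AR-Gal4 chimera; reporter mRNA measured 24 h after dosing by RT-PCR and capillary electrophoresis. Gain of signal fitted relative to DMSO baseline.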

Assay [9] is described as follows: ATG_M_32_XSP2: Attagene TRANS-FACTORIAL Multi-Species (XSP2) HepG2 Assay for M19 Transcription Factor (Internal Marker) (AID 2283826). The essentials: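 HepG2 cells transiently transfected with GAL4-UAS reporter transcription units, dosed with compound for 24 h in presence of 3 nM 6-alpha-fluorotestosterone and 1.5 nM norgestrel; reporter mRNA quantified by RT-PCR, FAM labelling, HpaI digestion and capillary electrophoresis.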

Assay [10] in a line: ATG_M_19_XSP2: Attagene TRANS-FACTORIAL Multi-Species (XSP2) HepG2 Assay for M32 Transcription Factor (Internal Marker) (AID 2283822). Summed up:
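Internal background marker in a multi-species nuclear receptor TRANS panel: transfected HepG2 cells exposed 24 h, with 3 nM 6-alpha-fluorotestosterone and 1.5 nM norgestrel present. Readout is RT-PCR of reporter transcripts resolved by capillary electrophoresis, gain-of-signal versus DMSO.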

Values joined by “and” are separate entries in the source; they are usually repeats but may differ in a detail not shown here. Identical values can stand only once. Records with an inconclusive call do not appear. A structure can be active in one record and inactive in another. Active and inactive are the calls of the source. The calls were made as follows: active = hit-call score of the fitted dose curve at least 0.9, where 1 is the maximum; inconclusive = response in the unintended direction; inactive = score below 0.9.

By AC50 is commonly meant the midpoint of the concentration-response curve, whichever way the signal moves.

Chain of Estrogen receptor (Homo sapiens) (P03372 whole entry, looked up): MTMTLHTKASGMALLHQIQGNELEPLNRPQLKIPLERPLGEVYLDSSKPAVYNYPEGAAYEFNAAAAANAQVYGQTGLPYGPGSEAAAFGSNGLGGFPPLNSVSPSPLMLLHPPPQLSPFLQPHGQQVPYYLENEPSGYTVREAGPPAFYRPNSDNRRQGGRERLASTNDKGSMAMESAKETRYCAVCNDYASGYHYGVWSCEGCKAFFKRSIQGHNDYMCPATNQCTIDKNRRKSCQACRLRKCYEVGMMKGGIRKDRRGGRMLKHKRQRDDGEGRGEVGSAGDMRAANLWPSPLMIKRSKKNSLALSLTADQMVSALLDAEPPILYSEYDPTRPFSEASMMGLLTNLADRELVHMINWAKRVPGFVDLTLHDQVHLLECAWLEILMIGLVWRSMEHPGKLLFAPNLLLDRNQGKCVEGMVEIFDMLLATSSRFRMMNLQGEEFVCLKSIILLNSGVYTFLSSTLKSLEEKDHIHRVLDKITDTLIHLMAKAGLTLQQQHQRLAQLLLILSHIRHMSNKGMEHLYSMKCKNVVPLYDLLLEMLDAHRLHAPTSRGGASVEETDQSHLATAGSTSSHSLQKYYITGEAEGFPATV
Chain of Peroxisome proliferator-activated receptor gamma (Homo sapiens) (P37231 whole entry, looked up, the tested form may be a part): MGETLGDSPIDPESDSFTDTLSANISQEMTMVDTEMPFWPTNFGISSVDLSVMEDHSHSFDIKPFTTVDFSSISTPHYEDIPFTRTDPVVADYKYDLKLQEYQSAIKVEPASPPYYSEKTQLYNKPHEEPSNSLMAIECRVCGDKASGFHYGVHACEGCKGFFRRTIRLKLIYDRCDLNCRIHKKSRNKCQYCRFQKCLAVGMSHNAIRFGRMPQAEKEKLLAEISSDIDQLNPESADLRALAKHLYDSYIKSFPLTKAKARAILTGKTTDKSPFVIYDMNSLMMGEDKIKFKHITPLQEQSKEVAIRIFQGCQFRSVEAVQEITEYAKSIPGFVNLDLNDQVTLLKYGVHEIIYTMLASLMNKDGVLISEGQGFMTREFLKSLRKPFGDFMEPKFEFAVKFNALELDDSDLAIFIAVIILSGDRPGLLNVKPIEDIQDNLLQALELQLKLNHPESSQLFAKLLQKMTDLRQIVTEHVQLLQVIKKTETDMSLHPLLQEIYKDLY

Regarding `c1ccc2c(c1)Nc1ccccc1S2`, the AC50 in assay [1] is 19 µM (active) and 6.16 µM (active); in assay [2] it was 14.7 µM (active) and 13.2 µM (active); in [3], 52.1 µM (active) and 27.9 µM (active); in [4], 12.7 µM (active) and 8.42 µM (active); in assay [5] it was 16.7 µM (active) and 5.21 µM (active); in assay [6] it was 22.2 µM (active) and 21.7 µM (active).

Turning to `O=S(=O)(c1ccc(O)cc1)c1ccc(O)cc1`, the AC50 was 5.32 µM (active) and 3.79 µM (active) in [1]; 27.1 µM (active) in assay [7]; 2.94 µM (active) and 894 nM (active) in assay [2]; 6.5 µM (active) and 3.07 µM (active) in assay [3]; 8.07 µM (active) in assay [8]; 1.87 µM (active) and 2.38 µM (active) in assay [4]. Besides, the AC50 is 26.9 µM (active) and 5.73 µM (active) in [5]; 8.88 µM (active) and 28.6 µM (active) in [6]. The call in assay [7] and in assay [8] was inactive.

For the compound `CC(C)(C)c1ccc(O)cc1`, the compound was classed as inactive in assay [1], in assay [2], in [9] and in assay [6]. In addition, the half-maximal activity concentration (AC50) is 26.6 µM (active) in [2]; 34.3 µM (active) and 13.7 µM (active) in [3]; 14.9 µM (active) and 6.96 µM (active) in [5].

For the compound `CCC(C)(C)c1ccc(O)cc1`, the compound was called inactive in assay [1], in [7], in assay [10], in assay [9] and in [6]. Moreover, the AC50 in assay [2] was 25.9 µM (active) and 2.38 µM (active); in [3] it was 13.9 µM (active) and 3.03 µM (active); in [4] it was 6.43 µM (active) and 3.44 µM (active); in assay [5], 27.9 µM (active) and 3.07 µM (active).

With `CCCCc1ccc(O)cc1`, the AC50 in [1] was 6.3 µM (active) and 1.66 µM (active); in assay [2], 1.96 µM (active) and 1.08 µM (active); in assay [3], 12.5 µM (active) and 5.32 µM (active); in [4] it was 4.58 µM (active) and 3.47 µM (active); in assay [5], 4.69 µM (active) and 2.33 µM (active); in [6] it was 100 µM (active).

Regarding `O=P(Oc1ccccc1)(Oc1ccccc1)Oc1ccccc1`, the compound was called inactive in [1], in assay [7] and in [9]. The half-maximal activity concentration (AC50) was 7.88 µM (active) in assay [3], 1.44 µM (active) in assay [4], 2.82 µM (active) in assay [5] and 4.79 µM (active) in assay [6].
